The list is not random: actives were taken first. Their share in the collection is about 3.7%.
PLK1 PBD inh – PLK1 (human) polo-box domain binding inhibition | Plk1 PBD binding of FITC phosphopeptide, fluorescence polarization | Potency, µM, usual class: inhibitors | 2.8% of 360,000 active | AID 720504; also: series mostly up to about 57 µM; nearly all actives have a fitted effect of over 65% in size
PI5P4Ka inh – PI5P4K alpha (human) kinase inhibition. P48426. PI5P4Kalpha enzyme, ADP-Glo luminescence, 60 min; stronger effect = lower value. max response, %. 1.2% of 330,000 active. AID 652105; active = max response of -50% or lower; inconclusive = between -30% and -50%; inactive = -30% or higher; also: value at the top dose of about 77 µM
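Single end-point luminescence (ADP-Glo) quantified ADP from PI5P4Kalpha turnover; ATP 5 microM final, 1 h at RT, 0.1% CHAPS and 0.28 mM EGTA in HEPES pH 7.4.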
WRN inhibitor – blocks human WRN helicase; Q14191; WRN helicase unwinding, fluorescent forked duplex, kinetic; Potency, µM (series often up to 114 µM), actives largely listed as inhibitors; 0.46% of 360,000 active; also: nearly all actives have a fitted effect of over 55% in size
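WRN at 20 nM final was preincubated with compound for 15 min at room temperature; reaction started with 100 nM forked duplex oligonucleotide carrying fluorophore and quencher plus 2 mM ATP (final). Unwinding followed kinetically by red fluorescence (ex 525/em 598 nm).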
VDR inhibitor – inhibitors of human vitamin D receptor; AID 504847; VDR-SRC2-3 peptide fluorescence polarization, 2 h; Potency, µM, most hits filed as inhibitors; 0.93% of 400,000 active; P11473
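The screen uses fluorescence polarization to detect compounds that interfere with recruitment of the SRC2-3 coactivator peptide to VDR; plates are read after 2 h at room temperature.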
TCR activator – T cell receptor activation; primary human leukocytes, anti-CD3, IL-2 HTRF, 48 h; Potency, µM (doses to about 9.22 µM), actives largely listed as activators; 330,000 tested, under 10 active; AID 504894
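Primary human leukocytes receive a-CD3 beads and test compound and are incubated 48 hr. Secreted IL-2 is then assayed by HTRF, measuring 665nm acceptor emission after 320nm excitation of the europium donor.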
FEN1 inhibitor – blocks human flap endonuclease 1; AID 588795; P39748; Recombinant FEN1 flap cleavage, fluorescence, 15 min; 0.35% of 390,000 active; Potency, µM (titrated, usually from 114 µM), hits mostly inhibitors; also: nearly all actives have a fitted effect of over 65% in size
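Reaction started by adding substrate (50 nM final) to 10 nM enzyme after 15 min room-temperature compound preincubation. Reads at 0 and 15 min, with data normalized and fitted to a four-parameter Hill equation.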
Numbers stand for hits; i = inactive; ? = inconclusive; nt = no result given; [ ] = dose if it differs, or a comment. Unless noted, calls follow the shape of the dose curve; as a rule, active = well fitted curve in the direction sought with a large enough effect; inconclusive = small, poorly fitted or top-dose-only effect, or another doubt; inactive = no such curve, though single readings can be large; an effect the other way counts as inactive or inconclusive.

SMILES | PLK1 PBD inh | PI5P4Ka inh | WRN inhibitor | VDR inhibitor | TCR activator | FEN1 inhibitor
O=C1C(=O)c2ncccc2-c2cccnc21 | nt | nt | nt | 1.3µM | nt | nt
CC(C)Nc1nc2ccccc2c(=O)[nH]1 | 21.2µM | i | i | ? | i | i
C=CCn1c(NC(=O)c2ccc(Br)o2)c(C(=O)OCC)sc1=S | 6.7µM | nt | i | 89µM | nt | i
O=c1c(-c2ccc(O)cc2)coc2cc(O[C@@H]3O[C@H](CO)[C@H](O)[C@H](O)[C@H]3O)ccc12 | nt | nt | nt | i | nt | nt
Cc1[nH]c(=O)[nH]c(=O)c1Sc1ccccc1[N+](=O)[O-] | 21µM | i | i | i | i | i
Cc1cc(C(F)(F)F)nn1Cc1n[nH]c(=S)n1-c1ccc(Cl)cc1 | i | i | i | i | i | i
CCN(CC)c1ccc2cc(-c3nc(-c4cccs4)no3)c(=O)oc2c1 | nt | nt | nt | i | nt | i
CCOC(=O)c1ccccc1NC(=O)Cn1c(=O)n(Cc2nc(C)no2)c(=O)c2ccccc21 | nt | nt | nt | i | nt | i
CC(CSc1n[nH]c(=S)s1)c1ccccc1 (centres undefined) | ? | -54 | i | i | i | i
Cc1cc(C)cc(-c2cc3c(c(-c4c(O)c(-c5cc(C)cc(C)c5)cc5c4CCCC5)c2O)CCCC3)c1 | nt | nt | nt | i | nt | nt
Cc1cccc2c(=O)[nH]c3c(-c4nc(-c5ccc(Cl)cc5)cs4)c(O)cn3c12 | nt | nt | nt | nt | nt | i
CC(C)(C)NC(=O)C(C1CC1)n1c(=O)c(-c2ccco2)nc2ccccc21 (centres undefined) | i | -63 | i | nt | nt | nt
CN(C)/C=C1\C(=O)ON=C1c1ccccc1 | i | i | i | i | i | i
N#Cc1cc2c(nc1SCC(=O)N1CCCCC1)CCCC2 | i | i | i | i | i | i
O=C(c1cc(COc2ccc(F)cc2Cl)on1)N1CCCCCCC1 | 19µM | i | i | ? | i | i
CCNc1nc2[nH]c(=O)c3c(c2s1)OC(N)=C(C#N)C3c1ccc(C)cc1 (centres undefined) | i | -67.0 | i | i | i | i
CCc1cccc(C)c1Nc1c(-c2ccc(SC)cc2)nc2sccn12 | nt | nt | nt | i | nt | i
COc1ccc(N(C(=O)c2ccc(OC)c(OC)c2)S(=O)(=O)c2ccc(Cl)cc2)cc1 | nt | nt | nt | i | nt | 89.1µM
COc1ccc(C2Nc3cccc4cccc(c34)N2)cc1 | 30µM | i | i | i | i | i
O=C(NNc1ccccc1F)c1cccs1 | nt | nt | nt | ? | nt | i
Brc1cccc(CNCCCN2CCOCC2)c1 | 27µM | i | i | i | i | i
Cc1cc(/C=C2/C(=N)N3C(c4ccccc4)=CSC3=NC2=O)c(C)n1-c1ccc(Cl)cc1 | i | i | i | i | i | i
COc1cc(/C=C2\SC(=Nc3ccc(O)cc3)NC2=O)cc(OC)c1O | i | ? | i | i | i | ?
O=S1(=O)CCOCCCN1Cc1ccc(F)cc1 | nt | nt | nt | nt | nt | i
COc1ccc(/C=N/NC(=O)Cn2nc(C)c([N+](=O)[O-])c2C)cc1 | 30µM | i | i | ? | i | i
SMILES | PLK1 PBD inh | PI5P4Ka inh | WRN inhibitor | VDR inhibitor | TCR activator | FEN1 inhibitor
Cc1nnc(NC(=O)c2ccco2)s1 | i | i | i | i | i | i
CC(C)Cn1c(N)c(C(=O)COC(=O)C2CCCCC2)c(=O)n(C)c1=O | 24µM | i | i | ? | nt | i
Nc1nnc(CSCc2ccc(F)cc2)s1 | 18.9µM | nt | i | i | i | i
CCOC(=O)c1c(NC(=O)CSc2nnc(-c3ccco3)o2)sc(C(C)=O)c1C | i | i | i | i | i | i
OCCN(CCO)c1nc(N2CCCCC2)c2nc(N(CCO)CCO)nc(N3CCCCC3)c2n1 | 11.9µM | i | i | i | i | i
CCc1ccccc1NC(=O)c1cc(S(=O)(=O)N2CCc3ccccc32)ccc1F | nt | nt | nt | i | nt | i
CC(C)Cn1c(=O)c2ccccc2n2c(CCC(=O)Nc3cccc(Cl)c3)nnc12 | nt | nt | nt | i | nt | i
CN=c1c([N+](=O)[O-])nn(-c2ccc3c(c2)OCCO3)n1O | 24µM | i | i | i | i | i
O=C(CSc1nnc(CNc2cccc(C(F)(F)F)c2)n1Cc1ccco1)NCc1ccco1 | 30µM | i | i | i | i | i
CCCCc1ccc(NC(=O)COC(=O)c2ccccc2OCC(=O)Nc2ccc(Br)cc2)cc1 | nt | nt | nt | nt | nt | i
CCC12CN3CC(CC)(CN(C1)C3c1cccc(OC)c1O)C2=O (centres undefined) | nt | nt | nt | i | nt | i
CCc1nc(SCC(=O)c2cccc([N+](=O)[O-])c2)n[nH]1 | i | i | i | 50µM | i | i
CCOC(=O)C1=C(C)N(CCCCCC(=O)O)C(=O)NC1c1ccccc1OS(=O)(=O)c1ccc(C)cc1 (centres undefined) | i | i | i | ? | i | i
CCCn1c2ccccc2c2cnn(CC(=O)Nc3ccc(C)cc3Br)c(=O)c21 | nt | nt | nt | i | nt | i
Cn1c(Cc2ccccc2)nnc1SCC(=O)c1ccc(Br)s1 | 21µM | i | i | i | i | i
COc1ccc(CNc2nc(-c3cccc(NS(C)(=O)=O)c3)nc3ccccc23)c(OC)c1 | nt | nt | nt | i | nt | nt
Nc1n[nH]c(=S)n1/N=C1/C(=O)Nc2ccccc21 | 27µM | -89 | i | ? | i | 89µM
COc1cc(C/C=C/c2ccccc2)c(OC)cc1O | nt | nt | nt | 50µM | nt | nt
O=C(C1=C(O)C(=O)N(c2nccs2)C1c1ccccc1)c1cc2ccccc2o1 (centres undefined) | ? | -52 | i | i | i | i
O=C(COc1cccc(Br)c1)N/N=C1\CCSC1 | 21µM | i | i | ? | i | i
CSc1ncccc1C(=O)OCC(=O)c1ccc(Br)s1 | 19µM | i | i | i | i | i
COc1ccc(OCCN(C)Cc2c(O)ccc3ccccc23)cc1 | 8.4µM | i | i | ? | i | i
COc1ccc(OC)c(/C=N/n2c(COc3ccccc3)n[nH]c2=S)c1 | i | i | i | i | i | i
COc1ccc(OCC(=O)Nc2ccc3c(c2)nc(CN2CCCC2)n3C)cc1 | 26.7µM | i | i | i | i | i
COc1ccc2[nH]c(=O)c(CN(Cc3ccco3)C(c3nnnn3Cc3ccccc3)C(C)C)cc2c1 (centres undefined) | i | i | i | i | i | i
Cc1ccc(-n2c3nc(=O)[nH]c(=O)c-3cc3cc([N+](=O)[O-])ccc32)cc1 | 16.8µM | i | ? | ? | i | i
O=C(Nc1ccccc1)C(Cl)C(=O)c1ccccc1 (centres undefined) | 1.5µM | i | i | ? | i | ?
O=C(c1ccc(S(=O)(=O)Cc2cc(F)ccc2F)c([N+](=O)[O-])c1)N1CCOCC1 | 27µM | i | i | nt | nt | nt

High-throughput results deposited in PubChem BioAssay by National Center for Advancing Translational Sciences (NCATS).
